Bioassay records deposited in PubChem BioAssay by The Scripps Research Institute Molecular Screening Center.
An excerpt weighted towards active compounds, which were near 4.8% of everything screened.
DAX1 inh-1: DAX1 (NR0B1) inhibitors, primary screen, cell-based, HEK293, Gal4-DAX1, luciferase luminescence. inhibition, % at 6.75 µM. Nuclear receptor subfamily 0 group B member 1 (Homo sapiens), P51843. hit rate 0.99% among 340,000. HEK293 Gal4-DAX1 luciferase reporter. AID 504766, 2011;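 active = inhibition above the mean over all tested compounds plus 3 SD, cut at about 4.2% in these data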;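 note: inhibition shows as a rise in luminescence from relieved DAX1 repression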
Target sequence (P51843 207-470 limits assumed): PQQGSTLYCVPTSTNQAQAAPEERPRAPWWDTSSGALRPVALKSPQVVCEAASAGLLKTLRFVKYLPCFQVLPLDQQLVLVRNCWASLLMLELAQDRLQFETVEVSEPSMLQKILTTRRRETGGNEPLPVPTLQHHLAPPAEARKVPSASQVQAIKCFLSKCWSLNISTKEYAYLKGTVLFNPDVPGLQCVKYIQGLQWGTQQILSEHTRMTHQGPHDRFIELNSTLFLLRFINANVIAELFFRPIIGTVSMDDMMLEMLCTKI
DAX1 inh-2: DAX1 (NR0B1) inhibitors on StAR promoter, primary screen, cell-based, luminescence, SF-1 (NR5A1), full-length DAX-1; HEK293T StAR-luciferase reporter, SF-1/DAX-1 repression relief; inhibition, % at 6.8 µM; hit rate 1.1% among 370,000;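 active = inhibition above the mean over all tested compounds plus 3 SD, cut at about 3.6% in these data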;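 note: higher inhibition means more luminescence from relief of DAX-1 repression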
SMARCA2 act: SMARCA2 (BRM) function activators, primary screen, cell-based, luminescence, high throughput | MG213 cells, MMTV-luciferase reporter, dexamethasone, overnight | activation, % at 9.1 µM | hit rate 1% among 370,000; in the data active = activation above about 7.8%
hgDAF12 agonist: H. glycines DAF-12 receptor agonists, primary screen, cell-based, luminescence, HEK293, GAL4 fusion, UAS-luciferase | HEK293 GAL4-hgDAF12 UAS-luciferase reporter, agonist luminescence; normalized to butyrate control | hit rate 1.8% among 370,000 | Nuclear hormone receptor DAF-12 (Heterodera glycines), GAL4 fusion | activation, % at 6.8 µM | AID 687014, 2013;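 active = activation above a cutoff set at the mean of all screened compounds plus 3 SD, cut at about 10% in these data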
ssDAF12 agonist: S. stercoralis DAF-12 nuclear receptor activators, primary screen, cell-based, luminescence, HEK293, GRIP1 co-expression, lit1-tk-luc | Nuclear hormone receptor DAF-12 (Strongyloides stercoralis) | HEK293 ssDAF-12/GRIP1 lit1-tk-luc reporter; % of 3 µM dafachronic acid response | activation, % at 6.8 µM | hit rate 1% among 370,000 | AID 652126, 2013;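 active = activation above the mean over all tested compounds plus 3 SD, cut at about 0.9% in these data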
hcDAF-12 act: H. contortus DAF-12 nuclear receptor activators, primary screen, cell-based, luminescence, HEK293, lit1-tk-luc reporter | HEK293 hcDAF-12 lit1-tk-luc reporter; 0% DMSO, 100% Δ7-dafachronic acid | activation, % at 6.8 µM | hit rate 1.4% among 370,000;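 active = activation above the mean of all tested compounds plus 3 SD, cut at about 5.5% in these data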
SMARCA2 act conf: SMARCA2 (BRM) function activators, confirmation, cell-based, luminescence, triplicate. hit rate 30% among 3,500. MG213 cells, MMTV-luciferase with dexamethasone, overnight; MG213 cells expressing E1A, Rb sequestered; DMSO wells 0%, reference activator 100%. shares compounds with SMARCA2 act. activation, % at 9.1 µM. AID 652260, 2013;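 active = activation above its plate's cutoff, the mean activation of tested wells plus 3 SD, cut at about 7.9% in these data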
VP16 Luc act: GAL4-VP16 luciferase reporter activation, counter-screen for SMARCA2 (BRM) activator project, cell-based, pG5luc, luminescence, high throughput | hit rate 41% among 3,500 | shares compounds with SMARCA2 act | AID 686939, 2013 | activation, % at 9.1 µM | HEK293 GAL4-VP16 pG5luc reporter; scaled: DMSO wells 0%, SAHA wells 100%;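 active = activation above the solvent-only control well mean plus 3 SD, averaged across control plates, cut at about 5.2% in these data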
Large screens that a line does not name were inactive (follow-up assays come after a bar, where shown); ! = not confirmed by another sample.

Cc1[nH]n(-c2ccccc2)c(=O)c1C(c1ccccc1C(=O)O)c1c(C)[nH]n(-c2ccccc2)c1=O	none
CCc1cc(=O)oc2cc(C)c(CN3CCCC3)c(O)c12	none
CN(C)CCOc1nc(-c2ccccc2)nc2c1oc1ccccc12	SMARCA2 act 16.1 | SMARCA2 act conf 31.2 | VP16 Luc act inactive
Cc1cc(C(=O)Nc2nc3ccc(S(C)(=O)=O)cc3s2)c(C)o1	SMARCA2 act 10.3 | SMARCA2 act conf inactive | VP16 Luc act 5.8
O=C(O/N=C1\CCCc2ccccc21)c1ccc(F)cc1	SMARCA2 act 9.7 | SMARCA2 act conf inactive | VP16 Luc act inactive
CC(C)(C)c1ccc(-c2nc(C=O)c3ccccn23)cc1	none
COc1ccc(OCc2cc(C(=O)NC(C)c3csc(C)n3)no2)c(Cl)c1 (stereo unspecified)	SMARCA2 act 9.8 | SMARCA2 act conf inactive | VP16 Luc act 6.0
c1coc(-c2nnc(NC3=NCCC3)o2)c1	SMARCA2 act 8.8 | SMARCA2 act conf inactive | VP16 Luc act 5.4
CCCCn1c(N)c(N(C)C(=O)c2cc3c(s2)CCCCC3)c(=O)[nH]c1=O	SMARCA2 act 8.5 | SMARCA2 act conf inactive | VP16 Luc act inactive
Cn1c2ccccc2c(=O)c2ccc(NCCc3cccs3)cc21	DAX1 inh-2 4.1, SMARCA2 act 9.0 | SMARCA2 act conf 9.4 | VP16 Luc act 13.9
Cc1ccc(S(=O)(=O)NNC(=O)c2ccc(NC(=O)C3CC3)cc2)cc1	none
COc1ccc(C(=O)Nc2nnc(SCC(=O)NC3CC3)s2)cc1	SMARCA2 act 8.2, hgDAF12 agonist 11 | SMARCA2 act conf inactive | VP16 Luc act 13
Cc1cc2cc(C#N)c(N3CCN(S(C)(=O)=O)CC3)nc2cc1C	SMARCA2 act 9.1 | SMARCA2 act conf inactive | VP16 Luc act inactive
Cc1ccc(NC(=O)CCNS(=O)(=O)c2ccccc2)cc1S(=O)(=O)N1CCOCC1	none
O=C1CC(N2CCC(O)(c3ccc(Cl)cc3)CC2)C(=O)N1Cc1ccc(N2CCCC2=O)cc1 (stereo unspecified)	none
COc1ccc(N=NC2C(=O)N(c3ccccc3)N=C2C)cc1 (stereo unspecified)	none
Cc1ccc(C2Nc3ccccc3C(=O)N2CCCN2CCOCC2)cc1 (stereo unspecified)	none
Cc1cc2nc(-c3ccc(F)cc3)c(Cc3ccccc3)n2c(C)c1Br	none (no result: DAX1 inh-1)
C/C(N)=C(/C#N)C(=O)CSc1ccccc1F	SMARCA2 act 9.0 | SMARCA2 act conf 10.0 | VP16 Luc act 8.8
C[n+]1c2n(c3ccccc31)N=C(c1ccc(-c3ccccc3)cc1)CS2	none
CCc1ccc(NC(=O)Cn2cnc([N+](=O)[O-])c2)cc1	none
COc1cc(/C=C/C(=O)O)cc2c1OCCO2	SMARCA2 act 8.0 | SMARCA2 act conf inactive | VP16 Luc act inactive
C=CCNC(=O)c1cc(-c2ccc3c(c2)OCO3)on1	SMARCA2 act 9.1 | SMARCA2 act conf 8.2 | VP16 Luc act 10.4
C/C(=N\NC(=S)Nc1ccccc1)C1Cc2ccccc2C(=O)O1 (stereo unspecified)	SMARCA2 act 8.3 (no result: DAX1 inh-1) | SMARCA2 act conf inactive | VP16 Luc act inactive
O=c1cc(C(F)(F)F)nc(-c2cccnc2)[nH]1	none
CN1CCN(Cc2nc3ccccc3c(=O)n2Cc2nc(-c3ccc4ccccc4c3)cs2)CC1	SMARCA2 act 8.2! | SMARCA2 act conf 20.9 | VP16 Luc act inactive
